Assay results published in PubChem BioAssay AID1259370 (Center for Chemical Genomics, University of Michigan, 2018).
The whole screen tested about 94,000 compounds, of which about 680 (0.72%) were called active. No stated cut-off is given here; in the data, active means z-score above about 3.2; inactive means the rest. The list comes from a sample in which actives are over-represented; it also holds similar structures and randomly drawn compounds.

molecular target: M-phase inducer phosphatase 2 (Homo sapiens) + Cyclin-dependent kinase 2 (Homo sapiens) + Cyclin-A2 (Homo sapiens) (UniProt P30305+P24941+P20248); assay: primary biochemical HTRF screen for inhibition of M-phase inducer phosphatase 2 binding to cyclin-dependent kinase 2/cyclin A (AID 1259370); settings: HTRF CDC25B-CDK2/CyclinA binding, anti-His/anti-Flag; active compounds read high

Structure (SMILES) | z-score
Cc1nc2ccccc2nc1NO | 1.05 (inactive)
Cc1c(C=O)c(=O)oc2c3c4c(cc12)CCCN4CCC3 | 16.4 (active)
O=C1c2ccccc2C(Nc2ccc3c(c2)OCCO3)N1c1ccc(Cl)cc1 (stereo unspecified) | 1.04 (inactive)
O=C(O)c1ccc2nc(-c3ccccc3)[nH]c2c1 | -1.66 (inactive)
COc1ccc(C2CC(=O)N3CN(c4ccccc4OC)CSC3=C2C#N)c(OC)c1 (stereo unspecified) | 8.02 (active)
Cc1cc(C)c2c(n1)nn1c(C)c(CCC(=O)NCCCN3CCCC3=O)c(C)nc21 | -0.15 (inactive)
COc1cccc(CNCc2ccc3c(c2)OCO3)c1 | 2.98 (inactive)
Cc1nc(C)c(C(=O)Nc2nnc(CC(C)C)s2)s1 | -0.08 (inactive)
COC(=O)c1ccc([C@@H]2Nc3ccc(F)cc3[C@@H]3C=CC[C@@H]32)cc1 | -0.78 (inactive)
CC(C)NC(=O)Nc1ccc2snnc2c1 | 5.16 (active)
COc1cc(NC(=O)c2nn3c(C(F)(F)F)cc(-c4cccs4)nc3c2Cl)cc([N+](=O)[O-])c1 | -3.72 (inactive)
CCN1CCCC1CNC(=O)c1sc2nc(C)cc(C)c2c1-n1cccc1 (stereo unspecified) | -0.15 (inactive)
COc1ccc(OC)c(C2C(C#N)=C3N=C(N)c4ccccc4N3C3=C2C(=O)CCC3)c1 (stereo unspecified) | 0.51 (inactive)
C=CCOc1ccc(C2C3=C(CCCC3=O)NC3=C2C(=O)CCC3)cc1 | 15.9 (active)
NC(=O)C1CCN(CC(O)COc2ccc(Cl)c(Cl)c2)CC1 (stereo unspecified) | -0.09 (inactive)
CCC1(C)Cc2ccccc2-c2[nH]c(=O)n(-c3ccccc3)c(=O)c21 (stereo unspecified) | -2.42 (inactive)
CC(C)Cc1c(O)nc(SCC(=O)NCc2ccco2)[nH]c1=O | 0.23 (inactive)
Cc1nc2sccn2c(=O)c1S(=O)(=O)N1CCOCC1 | -0.79 (inactive)
CCOc1ccc(C2CC(=O)Nc3nc(SC)[nH]c(=O)c32)cc1OC (stereo unspecified) | -2.13 (inactive)
Cn1c(=O)c2c(c3ccccc31)OC(=O)CC2c1ccc(Br)cc1 (stereo unspecified) | -0.71 (inactive)
CC12CC3(C)CC(C)(C1)CC(C(=O)NC(C)(C)CO)(C2)C3 | -1.12 (inactive)

Structure (SMILES) | z-score
Clc1ccc(N2CCCC2)nn1 | 0.42 (inactive)
Cc1ccc(N(CC(=O)NC(C(C)C)C(C)C)S(C)(=O)=O)cc1Cl | -1.52 (inactive)
CCCc1c(C)nc2ncnn2c1Nc1ccc(CC)cc1 | -2.22 (inactive)
Cc1ccc(-c2nnc(C3CCN(S(=O)(=O)c4c(C)cc(C)cc4C)CC3)o2)cc1 | 0.05 (inactive)
Cc1ccc2oc(-c3cccc(N4C(=O)c5cccnc5C4=O)c3)nc2c1 | 16 (active)
Cc1cc(C)cc(NS(=O)(=O)c2ccc3c(c2)n(C)c(=O)n3C)c1 | -1.42 (inactive)
O=C1c2cccc3cccc(c23)C(=O)N1c1cccc(O)c1 | -0.15 (inactive)
CCCc1nc2sc3c(OCC)ncnc3c2c2c1COC(C)(C)C2 | 0.03 (inactive)
CCCCN(Cc1ccco1)C(=O)Cn1ncc2c1-c1cc(C)ccc1OC2 | -2.75 (inactive)
CCOc1ccc(-c2cc(O)cc3sc(=O)oc23)cc1 | -1.8 (inactive)
Cc1ccc(NC(=O)CSc2nc(N)c3c4c(sc3n2)COC(C(C)C)C4)cc1 (stereo unspecified) | -24.7 (inactive)
CCN1CCCC1CNC(=O)c1nnc(CS(=O)(=O)c2ccccc2)o1 (stereo unspecified) | 7.59 (active)
CCOC(=O)Cc1nnc2c(Nc3cccc(Br)c3)nc3nonc3n12 | -0.4 (inactive)
COc1ccc(C(=O)CC2(O)C(=O)N(C(C)C)c3ccccc32)c(OC)c1 (stereo unspecified) | -1 (inactive)
O=C(CC1Oc2ccccc2NC1=O)NCc1ccco1 (stereo unspecified) | -1.29 (inactive)
CCc1cccc(-n2nnc(S(=O)(=O)c3ccc(C)cc3)c2C)c1 | -0.89 (inactive)
CSC1=C(C#N)C(c2ccccc2C)CC(=O)N1 (stereo unspecified) | -0.39 (inactive)
O=C(O)c1cccc(N2C(=O)c3ccc4c5c(ccc(c35)C2=O)CC4)c1 | 8.86 (active)
Cc1ccc(S(=O)(=O)c2nc(S(C)(=O)=O)sc2N2CCN(CCO)CC2)cc1 | -2 (inactive)
O=C(C(=O)N1CCc2ccccc2C1)c1c[nH]c2ccccc12 | 10.4 (active)
CN(Cc1ccccc1)c1oc(-c2ccc(COc3ccccc3)o2)nc1C#N | 1.1 (inactive)

Structure (SMILES) | z-score
COc1ccccc1-c1nnc(SCc2ccc(F)cc2)o1 | 1.82 (inactive)
COCCOC(=O)C1=C(C)NC2=C(C(=O)C(C(=O)OC)C(C)C2)C1c1cccc(Br)c1 (stereo unspecified) | -0.35 (inactive)
Cc1cc(C)cc(Nc2nccc(=O)[nH]2)c1 | -2.01 (inactive)
O=C(/C=C/c1cccc([N+](=O)[O-])c1)Nc1ccc(O)c(-c2nc3ccccc3o2)c1 | -3.5 (inactive)
O=C1CC(c2ccccc2)Sc2nc(-c3ccccc3)nn21 (stereo unspecified) | -0.15 (inactive)
CCOc1ccccc1Nc1nc2ccc(Cl)cc2n2nnnc12 | -2.08 (inactive)
CC(C)(C)c1cn2c3ccccc3n(CCN3CCOCC3)c2n1 | 0.1 (inactive)
CCCCn1c2ccccc2c2nc3ccccc3nc21 | 19.8 (active)
CCOC(=O)N1CCC(C(N)=O)CC1 | -0.86 (inactive)
CC1CCCC(NC(=O)c2cc3c(s2)-c2ccccc2OC3)C1C (stereo unspecified) | -0.62 (inactive)
CCOC(=O)CNC(=O)N1CCCC1c1ccco1 (stereo unspecified) | -1.79 (inactive)
CC1=C(c2cccc(Br)c2)S(=O)(=O)N=C1Nc1ccccc1C | -2.29 (inactive)
COc1ccc(-n2cnc3cc(NCc4ccco4)ccc32)cc1 | -1.6 (inactive)
O=C(OCC1CCCO1)c1c(-c2ccccc2)c(-c2ccccc2)n[nH]c1=O (stereo unspecified) | -1.18 (inactive)
O=C(COc1ccc2c3c(c(=O)oc2c1)CCC3)OC1CCCCC1 | -1.13 (inactive)
CCOC(=O)c1c(CN(CC)CC)n(C)c2cc(Br)c(OC)cc12 | -0.02 (inactive)
COc1cccc(C2CC(=O)N3CN(c4ccc(Br)cc4)CSC3=C2C#N)c1 (stereo unspecified) | 7.44 (active)
CC1CC(C)CN(C(=O)C(=O)c2c[nH]c3ccccc23)C1 (stereo unspecified) | -1.24 (inactive)
COc1ccc(N2CSC3=C(C#N)C(c4cccc(Br)c4)CC(=O)N3C2)cc1 (stereo unspecified) | 4.67 (active)
